Source: PubChem BioAssay
Shown are actives, neighbours in structure and some others; about 2.8% of the full set was active somewhere.
B2AR ag: beta2AR agonists driving receptor internalization, primary screen, cell-based, FAP fluorogen, flow cytometry | Beta-2 adrenergic receptor (Homo sapiens), P07550 | Am2.2-beta2AR cells | response, % (test concentration not listed) | 340,000 compounds, 0.43% hits;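 active = response above a set limit, near 3 SD of response in nonfluorescent compounds, cut at about 42% in these data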
Target sequence (P07550 whole entry, looked up): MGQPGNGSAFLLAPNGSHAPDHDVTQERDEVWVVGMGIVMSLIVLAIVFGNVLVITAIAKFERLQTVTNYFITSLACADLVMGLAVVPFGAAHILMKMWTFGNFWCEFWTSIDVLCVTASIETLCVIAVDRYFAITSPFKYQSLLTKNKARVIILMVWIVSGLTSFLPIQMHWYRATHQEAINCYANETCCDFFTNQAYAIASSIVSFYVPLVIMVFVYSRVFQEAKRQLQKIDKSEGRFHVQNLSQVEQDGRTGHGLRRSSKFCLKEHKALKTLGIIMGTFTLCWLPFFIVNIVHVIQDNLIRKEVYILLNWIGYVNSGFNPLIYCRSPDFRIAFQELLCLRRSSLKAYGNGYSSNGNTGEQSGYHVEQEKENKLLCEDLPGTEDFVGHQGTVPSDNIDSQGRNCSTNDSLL
Peg3 prom inh: Peg3 promoter-driven luciferase inhibitors, primary screen, cell-based, HeLa, luciferase luminescence; HeLa PEG-Prom luciferase reporter, overnight; inhibition, % at 20 µM; 360,000 compounds, 1.7% hits; AID 588405, 2011;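 active = inhibition of at least 50% at 20 µM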
HIF-2a inh: HIF-2a reporter inhibitors, primary screen, luminescence, 786-0 RCC cells; 786-0 RCC cells HIF-2a reporter, luciferase luminescence, overnight; inhibition, % at 18.8 µM; 360,000 compounds, 0.72% hits; AID 624352, 2012;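 active = inhibition of the luminescence signal of 40% or more relative to plate controls, in a single-dose primary screen at 18.75 µM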
KKLEB cytotox: cytotoxicity in KKLEB CF airway cells, primary screen, cytotoxicity control for CF NF-kB inhibitor project, cell-based, uHTS, fluorescence assay plates | activity change (cytotoxicity), % at 5 µM | KKLEB CF airway cells viability, ATPlite luminescence, overnight; active compounds read low; cells stimulated with P. aeruginosa culture filtrate | AID 602141, 2011 | 360,000 compounds, 0.36% hits;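 active = corrected activity change at or below -50% at 5 µM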
TRPM1 prom inh: inhibitors of MITF-dependent TRPM1 promoter reporter, primary screen, cell-based, SK-MEL-5, single point, luciferase; inhibition, % at 12.5 µM; SK-MEL-5 TRPM1 promoter luciferase, 24 h; AID 488899, 2010; 330,000 compounds, 0.83% hits;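 active = mean inhibition across replicates of 60% or more, whatever share of single replicates reaches that level; inconclusive = some that reach 60%, reason not given; inactive = mean inhibition across replicates below 60%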
CF NFkB inh: inhibitors of PAF-induced NF-kB signaling, primary screen, cell-based, GFP fluorescence, uHTS | AID 588850, 2011 | KKLEB NF-kB-GFP reporter, GFP fluorescence overnight | 360,000 compounds, 0.86% hits | inhibition, % at 5 µM;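 active = at least 50% inhibition at 5 µM, scaled per plate between neutral and stimulator controls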;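 note: PAF is a Pseudomonas aeruginosa culture filtrate used as stimulus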
Numbers stand for hits; n = inactive; u = inconclusive; x = no result shown.

SMILES	B2AR ag	Peg3 prom inh	HIF-2a inh	KKLEB cytotox	TRPM1 prom inh	CF NFkB inh
COc1ccc(C)cc1N=Nc1ccc(O)c2ncccc12	n	n	n	n	72	n
COc1ccc(CC(N)c2csc(Nc3cc(Oc4ccccc4)ncn3)n2)cc1 (stereo unspecified)	x	n	n	n	x	n
COc1ccc(/C=C2\SC(=N)N(c3nccs3)C2=O)cc1OC	n	n	n	n	n	n
COc1ccc(CC(N)c2csc(Nc3ccc(S(C)(=O)=O)cc3)n2)cc1 (stereo unspecified)	x	n	n	n	x	n
O=C(N/N=C\c1c(O)ccc2ccccc12)c1ccc(O)cc1	n	n	n	n	n	n
COc1cc(C2Oc3ccccc3C=C2[N+](=O)[O-])cc(OC)c1OC (stereo unspecified)	n	52	n	n	x	n
CN(Cc1cc2ccccc2[nH]c1=O)C(=O)COc1ccccc1	n	n	n	n	n	n
Cc1ccc(S(=O)(=O)/N=C2\C=C(NS(=O)(=O)c3ccccc3)C(=O)c3ccccc32)cc1	n	n	n	n	n	73
COc1ccc(N=C2C(=S)N(c3ccc(OC)cc3)C(=NS(=O)(=O)c3ccccc3)N2c2ccccc2)cc1	n	n	n	n	n	n
CC(C)(C)NC(=O)CSc1nc2ccc(NC(=O)CSc3nnnn3Cc3ccccc3)cc2s1	n	n	n	n	n	n
N#Cc1ccccc1OCC(=O)OCC(=O)c1ccc[nH]1	n	n	n	n	n	n
CC(=NCc1ccccc1)c1ccc(O)cc1O	x	n	n	n	x	n
Cc1ccc(S(=O)(=O)c2cn(C)c3cc(N4CCN(C)CC4)c(F)cc3c2=O)c(C)c1	n	76	n	n	n	n
COc1cc(/C=C2/C(=N)N3C(c4ccccc4)=CSC3=NC2=O)ccc1OCC(=O)O	n	n	n	n	n	n
O=C(CN1CC(=O)Oc2ccccc21)OCC(=O)c1ccccc1	n	59	n	-59	n	50
CCCC(=O)N1CCC1(C)C(=O)Nc1scc(C)c1C#N (stereo unspecified)	x	n	n	n	x	n
CNCCCOc1ccc(Cl)cc1C(C)(C)C	n	68	n	n	n	n
CCCS(=O)(=O)c1nnnn1-c1cccc(OC)c1	n	102	n	n	70	90
CCCS(=O)(=O)Nc1ccc(Nc2c3ccccc3nc3ccccc23)c(OC)c1	n	n	n	n	75	n
COc1ccc(C(=O)Nc2ccccc2C(=O)N/N=C/c2cccc3ccccc23)cc1	n	n	n	-88	n	n
Cc1ccc(OCC(=O)Nc2ccc(S(=O)(=O)N(C)C3CCN(C)CC3)cc2)c(C)c1	n	n	n	n	n	n
CCCC/C=C1/CCC(CN(C)C)C1=O (stereo unspecified)	n	98	n	n	75	n
CC(=O)NC(C)(c1ccccc1)c1nc(-c2cnc3ccccc3c2)cs1 (stereo unspecified)	x	n	n	n	x	n
CC1(C)CC(=O)C(C=Nc2ccc(O)c(N=CC3=C(O)CC(C)(C)CC3=O)c2)=C(O)C1	n	n	n	n	n	n
CC(=O)c1ccc(OCC(=O)Nc2cccc(C(=O)Nc3c(C)n(C)n(-c4ccccc4)c3=O)c2)cc1	n	n	n	n	n	n
SMILES	B2AR ag	Peg3 prom inh	HIF-2a inh	KKLEB cytotox	TRPM1 prom inh	CF NFkB inh
CCc1nc2ccc(C(=O)N3CCN(C(=O)c4ccco4)CC3)cn2c1N(C)C(=O)Nc1ccccc1OC	x	n	n	n	x	n
O=C1Nc2c(Br)cc(Br)c3cccc1c23	n	73.6	n	n	n	n
CN(C1=C(NC(=O)c2ccccc2)C(=O)c2ccccc2C1=O)C1CCS(=O)(=O)C1 (stereo unspecified)	n	n	n	n	103	n
CCc1ccccc1NC(=O)c1ccc2c(O)c(S(=O)(=O)c3ccc(OC)cc3)c(=O)[nH]c2c1	n	n	n	n	n	n
FC(F)(F)c1cc(CCN2CCNC[C@@H]2CC2CCCCC2)cc(C(F)(F)F)c1	n	96	n	n	64	n
Cc1ccc2nc(/C(C#N)=C/c3ccc(-c4cccc([N+](=O)[O-])c4)o3)[nH]c2c1	n	115	n	n	n	n
O=C(OCc1cn([C@H]2CN(Cc3cccs3)[C@@H](c3ccc(Cl)cc3)C[C@@H]2O)nn1)c1ccccc1	x	n	n	n	x	n
CCc1ccc(S(=O)(=O)/N=C2\C=C(Nc3cccc(C(=O)O)c3)C(=O)c3ccccc32)cc1	n	n	n	n	n	96
COc1ccccc1-c1cc(C(F)(F)F)c(C#N)c(=O)[nH]1	n	n	n	n	n	n
O=C(N/N=C/c1coc2ccccc2c1=O)c1cc(Br)ccc1O	n	n	n	n	n	n
Oc1ccccc1N1CCN(c2ncnc3scc(-c4ccc(F)cc4)c23)CC1	n	n	n	n	n	n
COc1ccc(-c2csc3ncnc(N4CCN(c5ccccc5OC)CC4)c23)cc1	n	n	n	n	n	n
O=C1/C(=C/c2ccncc2)SC(=S)N1C1CCS(=O)(=O)C1 (stereo unspecified)	n	n	40.7	n	n	64.8
Cc1cc(C)cc(NC(=O)CSCc2cc(=O)n3ccsc3n2)c1	n	n	n	n	n	n
COC(=O)c1ccccc1Sc1ncnc2onc(C)c12	n	101	n	n	n	n
COc1ccc2[nH]c3c4c(ccc3c2c1)C(=O)C=CC4=O	61	117	80	n	79	64
CCCCC[C@@H](/C=C/C1C(=O)C=C[C@H]1C/C=C\CCCC(=O)OC)OC(C)=O (stereo partly specified)	n	80.5	n	n	67.6	n
CCCCSc1nc(SCC(=O)NCc2ccco2)c2c3c(sc2n1)COC(C)(CC)C3 (stereo unspecified)	n	77	n	n	n	n
C/C(=N\Nc1ccc(C(=O)c2c(C)cc3ccccn23)cc1[N+](=O)[O-])c1ccc(O)cc1	n	n	n	-61.9	n	68.7
CCN1CCN(C(=O)/C=C/c2ccc(C(C)C)cc2)CC1	n	n	n	n	n	n
C=C(C(=O)c1ccccc1)C(C)CC(=O)c1ccccc1 (stereo unspecified)	n	71.7	n	n	n	n
O=C(Nc1ccccc1F)c1coc(=O)c(Br)c1	n	n	n	n	n	n
COc1ccccc1NC(=S)NC(NC(=O)CC(C)C)C(Cl)(Cl)Cl (stereo unspecified)	n	n	n	n	n	n
